Laboratory results published in PubChem BioAssay (NCI).
The panel holds about 79,000 compounds, 15% with a hit somewhere; the sample as a whole holds those more often. Active and inactive are the calls of the source. Rule as the data show it: active = growth inhibition above about 70%; inactive = the rest.

experiment: NCI Yeast Anticancer Drug Screen. Data for the rad50 strain (AID 155);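 also: 0% = growth of vehicle-only cultures of the same strain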; details: S. cerevisiae rad50 strain growth inhibition; at 50.0 µM; active compounds read high
Summary of the method: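 Readout: growth inhibition relative to vehicle-treated cultures. Compound exposure was carried out in a genetically defined yeast strain deficient in DNA damage repair.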

Which growth inhibition does the source give for `O=C(NC(=O)c1ccccc1[N+](=O)[O-])Nc1ccc(Oc2ncc(Cl)cn2)c(C(F)(F)F)c1` here?
The growth inhibition was 17.1% (inactive).

Which growth inhibition does the source give for `CC(C#N)N(C)c1c([N+](=O)[O-])c(=O)n(C)c(=O)n1C` (stereo not given) here?
The growth inhibition was -5.85% (inactive).

With `Cc1nc(-c2ccccc2)nc2c1nc(Cc1ccc(Cl)cc1)n2Nc1ccccc1` as the compound, how does the growth inhibition read?
Its growth inhibition is 1.7% (inactive).

For `C[C@@]1(Cc2ccccc2)C(=O)N2[C@@H](CO)C(c3ccccc3)O[C@]2(C)c2ccccc21` (stereo not given in full), which growth inhibition is on record?
The growth inhibition was -10.8% (inactive).

Which growth inhibition does the source give for `CN(C)c1ccc(/C=C(\C#N)c2ccccc2Br)cc1` here?
Its growth inhibition is 0.15% (inactive).

Which growth inhibition does the source give for `NCC(=O)NC1CCCCC1` here?
Its growth inhibition is 30.6% (inactive).

With `NNC(=Nc1ccccc1)SCc1ccccc1` as the compound, how does the growth inhibition read?
Its growth inhibition is 3.05% (inactive).

For `C/C(=N/NC(N)=O)c1ccc(C)o1`, which growth inhibition is on record?
The growth inhibition was 1.85% (inactive).

With `CNCC(OC)OC` as the compound, how does the growth inhibition read?
The growth inhibition was 5.3% (inactive).

With `Cc1c[nH]c(=O)n(CC(=O)C2(O)CCC3C4CCC5=CC(=O)CCC5(C)C4CCC32C)c1=O` (stereo not given) as the compound, how does the growth inhibition read?
Its growth inhibition is 5.25% (inactive).

For `Cc1cc2nc(C(C)(C)O)[nH]c2cc1C`, which growth inhibition is on record?
The growth inhibition was 0.2% (inactive).

With `COc1cc(/C=N\N=C(/C)c2ccc(C)cc2C)cc(OC)c1OC` as the compound, how does the growth inhibition read?
Its growth inhibition is 21.4% (inactive).

Which growth inhibition does the source give for `N/N=C(\c1nc2ccc([N+](=O)[O-])cc2[nH]c1=O)C(O)c1ccc(Cl)c(Cl)c1` (stereo not given) here?
The growth inhibition was 5.7% (inactive).

With `O=C(c1ccccc1)C(c1ccccc1)(c1ccccc1)c1ccccc1` as the compound, how does the growth inhibition read?
The growth inhibition was -4.1% (inactive).

With `CN(C)C(=S)N(C)C` as the compound, how does the growth inhibition read?
Its growth inhibition is -37.1% (inactive).

Which growth inhibition does the source give for `C=CCCCC1CCCNC1=O` (stereo not given) here?
The growth inhibition was 5.05% (inactive).

With `CC(Cl)C(O)C#N` (stereo not given) as the compound, how does the growth inhibition read?
Its growth inhibition is -25.1% (inactive).

Which growth inhibition does the source give for `O=c1cc(-c2ccc(O)cc2)oc2cc(O)cc(O)c12` here?
The growth inhibition was 5.85% (inactive).

Which growth inhibition does the source give for `CC1(C)O[C@H]2Cn3c(c(C#N)c4ccccc43)[C@H]2O1` here?
Its growth inhibition is 11.2% (inactive).

Which growth inhibition does the source give for `CSc1cnc2ccccc2c1Sc1c[nH]c2ccccc2c1=O` here?
Its growth inhibition is -15% (inactive).

With `N#Cc1c(Br)n(C2OC(CO)C(O)C2O)c2ncncc12` (stereo not given) as the compound, how does the growth inhibition read?
The growth inhibition was 1.5% (inactive).

experiment: NCI Yeast Anticancer Drug Screen. Data for the mec2-1 strain (AID 157); details: S. cerevisiae mec2-1 strain, at 50.0 µM, active compounds read high
Summary of the method: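 Strain: mec2-1 (DNA repair/cell cycle alteration). Compound exposure, then growth measured; inhibition expressed relative to vehicle.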

With `Cc1cnc(N)s1` as the compound, how does the growth inhibition read?
The growth inhibition was -23.9% (inactive).

For `Cc1cc(O)c(/C=N/C(=S)NCCc2ccccc2)c(=O)o1`, which growth inhibition is on record?
Its growth inhibition is -29.5% (inactive).

With `O=C(Nc1cccc([N+](=O)[O-])c1)OCC#CCOC(=O)Nc1cccc([N+](=O)[O-])c1` as the compound, how does the growth inhibition read?
Its growth inhibition is 7.5% (inactive).

For `COC(=O)/C(=N\NC(=S)NN)C(C(=O)C(=O)Nc1ccccc1C(N)=O)c1nc2ccccc2[nH]c1=O` (stereo not given), which growth inhibition is on record?
The growth inhibition was 6.9% (inactive).

For `CC(=O)Oc1ccc(C(c2ccc(OC(C)=O)cc2)c2ccccn2)cc1`, which growth inhibition is on record?
Its growth inhibition is -0.6% (inactive).

With `C[S+](C)N(c1ccccc1)C(C)(C)C` as the compound, how does the growth inhibition read?
The growth inhibition was -8.2% (inactive).

For `N/C=N/OCc1ccccc1`, which growth inhibition is on record?
Its growth inhibition is 5.05% (inactive).

Which growth inhibition does the source give for `CCCCCC(=O)Oc1ccccc1OC` here?
The growth inhibition was -5.55% (inactive).

With `Cc1cc(C)n2nc3c4ccsc4ncc3c2n1` as the compound, how does the growth inhibition read?
The growth inhibition was -5.45% (inactive).

For `CC1=CC=CC(C)(C)C(=O)C1=O`, which growth inhibition is on record?
The growth inhibition was -13.2% (inactive).

For `CC1(C)NNC(=S)NC1=O`, which growth inhibition is on record?
The growth inhibition was -13.6% (inactive).

For `Oc1cccnc1CN1CCOCC1`, which growth inhibition is on record?
Its growth inhibition is -14.3% (inactive).

Which growth inhibition does the source give for `Cc1cc(C)c(C(=O)O)c(C)c1Br` here?
Its growth inhibition is -27.4% (inactive).

With `CNc1ccn(C2OC(CO)C(O)C2O)c(=O)n1` (stereo not given) as the compound, how does the growth inhibition read?
Its growth inhibition is -7.5% (inactive).

For `O=C(c1ccc(Cl)cc1)C(c1ccccc1)N1CCCCC1` (stereo not given), which growth inhibition is on record?
The growth inhibition was -8.15% (inactive).

For `Nc1nnc2nc(CC(=O)c3ccc(F)cc3)c(CC(=O)c3ccc(F)cc3)nn12`, which growth inhibition is on record?
Its growth inhibition is 30.3% (inactive).

For `Oc1ccc2c(c1)c1ccccc1c1ncccc21`, which growth inhibition is on record?
The growth inhibition was 3.4% (inactive).

For `COC1(C)CNc2ccccc2C(=O)N1` (stereo not given), which growth inhibition is on record?
Its growth inhibition is -7.4% (inactive).

Which growth inhibition does the source give for `CCN(CC)CCCNc1ccnc2ccc(Cl)cc12` here?
Its growth inhibition is -15.6% (inactive).

With `O=C(NC(=O)c1ccccc1[N+](=O)[O-])Nc1ccc(Oc2ncc(Cl)cn2)c(C(F)(F)F)c1` as the compound, how does the growth inhibition read?
The growth inhibition was -23.6% (inactive).

Which growth inhibition does the source give for `CC(C#N)N(C)c1c([N+](=O)[O-])c(=O)n(C)c(=O)n1C` (stereo not given) here?
Its growth inhibition is -13.3% (inactive).

Which growth inhibition does the source give for `Cc1nc(-c2ccccc2)nc2c1nc(Cc1ccc(Cl)cc1)n2Nc1ccccc1` here?
Its growth inhibition is -0.3% (inactive).

For `C[C@@]1(Cc2ccccc2)C(=O)N2[C@@H](CO)C(c3ccccc3)O[C@]2(C)c2ccccc21` (stereo not given in full), which growth inhibition is on record?
The growth inhibition was 4.7% (inactive).

For `CN(C)c1ccc(/C=C(\C#N)c2ccccc2Br)cc1`, which growth inhibition is on record?
The growth inhibition was -10.5% (inactive).

For `NCC(=O)NC1CCCCC1`, which growth inhibition is on record?
The growth inhibition was 1.85% (inactive).

Which growth inhibition does the source give for `NNC(=Nc1ccccc1)SCc1ccccc1` here?
The growth inhibition was 0.5% (inactive).

For `C/C(=N/NC(N)=O)c1ccc(C)o1`, which growth inhibition is on record?
The growth inhibition was -3.55% (inactive).

For `CNCC(OC)OC`, which growth inhibition is on record?
Its growth inhibition is -29.8% (inactive).

Which growth inhibition does the source give for `Cc1c[nH]c(=O)n(CC(=O)C2(O)CCC3C4CCC5=CC(=O)CCC5(C)C4CCC32C)c1=O` (stereo not given) here?
The growth inhibition was -4.45% (inactive).
